This passage reports growth inhibition results from PubChem BioAssay (NCI).

About 79,000 compounds went through this panel and 15% of them were active in at least one assay; those are over-represented in the sample as a whole. Activity calls are given as the source filed them. Cut-off read from the data, not from the text of the source: active = growth inhibition above about 70%; inactive = the rest.

This test in a line: NCI Yeast Anticancer Drug Screen. Data for the bub3 strain (AID 167). The conditions noted are these: S. cerevisiae bub3 mutant strain, at 100.0 µM, active compounds read high. An outline of the steps:
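Mutant yeast screening strain plus compound; vehicle-treated cultures serve as the 0% inhibition reference.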
Regarding `CNC(=O)OCc1c(COC(=O)NC)c(C)n(-c2ccc(Cl)c(Cl)c2)c1C`, the growth inhibition was 98% (active).

For `COc1ccc2nc(N/N=C/c3sccc3C)cc(C)c2c1`, the growth inhibition is 96% (active).

Turning to `O=C(O)/C=C\C(=O)NNc1ccc(Br)cc1`, the growth inhibition was 99% (active).

As for `S=c1[nH]nc(Cc2ccccc2)c(=S)[nH]1`, the growth inhibition is 97% (active).

As for `COc1ccc2nc3cccc([N+](=O)[O-])c3c(NCCCO)c2c1`, the growth inhibition was 99% (active).

Turning to `CCN(CC)CCSc1c2ccccc2nc2cc(NCC(=O)Nc3ccccc3-c3ccccc3NC(=O)CNc3ccc4c(SCCN(CC)CC)c5ccccc5nc4c3)ccc12`, the growth inhibition is 98% (active).

Turning to `Cc1ccc(N(C=O)c2c([N+](=O)[O-])cc([N+](=O)[O-])c3c2=[N+]([O-])CN=3)cc1`, the growth inhibition is 97% (active).

`COc1ccc(C(=O)OCCc2ccccc2)cc1`: the growth inhibition was 34% (inactive).

Turning to `COc1ccc(C(=O)NCCN(C)C)c2nc3ccccc3cc12`, the growth inhibition was 41% (inactive).

Turning to `NCC(O)CSCc1ccc(Cl)cc1` (stereo not drawn), the growth inhibition is 42% (inactive).

For the molecule `CN(C)/N=N/c1nc[nH]c1C(N)=O`, the growth inhibition is 96% (active).

Regarding `O=c1[nH]c(=O)n(CCCO)cc1F`, the growth inhibition was -21% (inactive).

As to `COc1ccc(/C(=N/O)c2ccccc2C2=Nc3ccccc3C(NCc3ccccc3)O2)cc1C` (stereo not drawn), the growth inhibition was 95% (active).

With `CCCC(=O)OC(OC(=O)CCC)c1ccc([N+](=O)[O-])o1`, the growth inhibition is 3% (inactive).

Take `O=C(/C(=C/c1ccccc1)CBr)c1ccccc1`: the growth inhibition was 99% (active).

As to `O=C(Cc1ccccc1F)NC1=C(Cl)C(=O)c2ccccc2C1=O`, the growth inhibition was 73% (active).

Regarding `Cc1cccc(N2CCN(C(=O)/C(=C/c3ccccc3)NC(=O)c3ccccc3)CC2)c1`, the growth inhibition was 38% (inactive).

On to `c1cc(Nc2ccc3c(c2)OCO3)c2cc(C3CCCCC3)ccc2n1`, for which the growth inhibition is 74% (active).

Consider `Cc1ccc2nc(N/N=C/c3ccc(C)s3)cc(C)c2c1`, for which the growth inhibition is 95% (active).

For the molecule `COc1cc(NCCCCCNC(C)C)c2ncccc2c1Cl`, the growth inhibition was 25% (inactive).

Regarding `COc1ccc2cc(CN3CCC(C4CCN(Cc5ccc6cc(OC)ccc6c5)CC4)CC3)ccc2c1`, the growth inhibition was 98% (active).

Regarding `CC(=O)O/N=C/c1c2ccccc2cc2ccccc12`, the growth inhibition was 63% (inactive).

Regarding `CC[C@@]1(OC(=O)CN(C)C)C(=O)OCc2c1cc1n(c2=O)Cc2cc3ccccc3nc2-1`, the growth inhibition is 96% (active).

Consider `CC1(C)CC(=O)C(C(CC(c2ccccc2)c2cc3c(cc2O)OCO3)C2=C(O)CC(C)(C)CC2=O)=C(O)C1` (stereo not drawn), for which the growth inhibition is 82% (active).

With `CCCCCCC(CCl)c1sc(-c2csc(CCNC(=O)OC(C)(C)C)n2)nc1C(=O)OC` (stereo not drawn), the growth inhibition is 94% (active).

In the case of `CCOC(=O)C1=C(C)NC(C)=C(C(=O)OCC)C1c1cccc([N+](=O)[O-])c1`, the growth inhibition is 73% (active).

For the molecule `Cc1ccc2c(/C=C/c3ccc(N(C)C)cc3)ccnc2c1C`, the growth inhibition was 84% (active).

Consider `O=C1C(Br)=CC(Br)(Br)C=C1Br`, for which the growth inhibition is 98% (active).
